This is a sample that favours compounds with a hit; in the whole collection about 3.2% have one here.
PrPC TRFRET = inhibitors of human cell surface prion protein PrPC | P04156 | TR-FRET read-out | inhibition, % at 13.8 µM | 0.43% of 370,000 active | AID 720596; in the data active = inhibition above about 24%
TcdB GH inh = TcdB glycohydrolase inhibition. P18177. TcdB glycohydrolase enzymatic assay, plate reader. inhibition, % at 9.99 µM. AID 652162. 0.24% of 350,000 active; in the data active = inhibition above about 10%
GDH-TPI counter-1 = GDH-TPI coupled enzyme inhibition counter-screen | GDH-TPI coupled enzyme counterscreen, NADH absorbance | inhibition, % at 4.8 µM | 1.2% of 360,000 active; in the data active = inhibition above about 30%
Y pestis TopoI = blocks Yersinia pestis topoisomerase I activity | Y. pestis Topo-I cleavage product accumulation, plate reader | activity, % at 10 µM | 0.064% of 360,000 active | AID 504884; in the data active = activity above about 50%, passing the limit was not always enough
FBA Mtb inh = inhibitors of M. tuberculosis fructose-bisphosphate aldolase | purified M. tuberculosis FBA, fluorescence read-out | inhibition, % at 1 µM | 2.3% of 360,000 active | AID 588726
Target sequence (P9WQA3 whole entry, looked up): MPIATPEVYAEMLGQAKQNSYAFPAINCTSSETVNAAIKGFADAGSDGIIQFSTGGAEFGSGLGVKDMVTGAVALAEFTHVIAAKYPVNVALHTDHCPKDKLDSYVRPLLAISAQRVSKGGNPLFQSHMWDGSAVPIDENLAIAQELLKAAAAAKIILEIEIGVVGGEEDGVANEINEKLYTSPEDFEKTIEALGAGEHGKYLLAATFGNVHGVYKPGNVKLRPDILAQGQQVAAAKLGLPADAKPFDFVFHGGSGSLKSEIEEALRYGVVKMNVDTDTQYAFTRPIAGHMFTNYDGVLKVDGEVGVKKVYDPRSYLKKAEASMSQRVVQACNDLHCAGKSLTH
Mtb FBA inh conf = Mtb FBA inhibition, confirmed; shares compounds with FBA Mtb inh; purified M. tuberculosis FBA, fluorescence read-out; inhibition, % at 1 µM; 78% of 5,600 active
GDH-TPI counter-2 = GDH-TPI inhibition counter-screen for FBA inhibitors; shares compounds with FBA Mtb inh; GDH-TPI coupled enzyme counterscreen, fluorescence; inhibition, % at 1 µM; 81% of 5,600 active; in the data active = inhibition above about 10%
GDH-TPI DR = inhibits GDH-TPI coupling enzymes in dose response | shares compounds with FBA Mtb inh | GDH-TPI coupled enzyme assay, fluorescence, artifact counterscreen | IC50, µM | 79% of 170 active | AID 652145; call rule not given here
Large screens that a line does not name were inactive (follow-up assays come after a bar, where shown). Cut-off read from the data, not from the text of the source, unless noted: active = inhibition above about 27%; inactive = the rest.

COc1ccccc1-c1cnc2c(c1)C(=O)N([C@H](C)CO)C[C@H](C)[C@H](CN(C)Cc1ccc(C(=O)O)cc1)O2	none (no result: PrPC TRFRET, GDH-TPI counter-1, Y pestis TopoI, FBA Mtb inh)
CC(C)n1c(=O)c2ccccc2n1Cc1cn(C2CCCC2)nn1	FBA Mtb inh 101.0 (no result: GDH-TPI counter-1, Y pestis TopoI) | Mtb FBA inh conf 89.6 | GDH-TPI counter-2 60.3
N#CCCN(C(=O)COc1ccc(F)cc1Br)c1ccccc1F	FBA Mtb inh 28.2 | Mtb FBA inh conf inactive | GDH-TPI counter-2 inactive | GDH-TPI DR inactive
O=C(C[C@@H]1CC[C@H]2[C@@H](COC[C@@H](O)CN2Cc2ccc(F)cc2)O1)NCCc1ccccc1	none (no result: PrPC TRFRET, GDH-TPI counter-1, Y pestis TopoI, FBA Mtb inh)
O=C(O)CCS(=O)(=O)c1nc(-c2cccs2)cc(C(F)(F)F)n1	GDH-TPI counter-1 31.2, FBA Mtb inh 38.0 | Mtb FBA inh conf 196.5 | GDH-TPI counter-2 128.3
CCCCCC(=O)Nc1cc(N(C)C)nc2ccccc12	none (no result: TcdB GH inh)
O=C(OC1CCOC1=O)c1ccc2ccccc2n1 (stereo unspecified)	none (no result: TcdB GH inh)
Cc1cc(C(=O)Nc2cccc3c2O[C@@H](CN(C)S(=O)(=O)c2ccc(Cl)cc2)[C@@H](C)CN([C@H](C)CO)C3=O)n(C)n1	none (no result: PrPC TRFRET, GDH-TPI counter-1, Y pestis TopoI, FBA Mtb inh)
O=C(CCN1C(=O)c2cccc3cccc(c23)C1=O)NCc1cccnc1	FBA Mtb inh 35 | Mtb FBA inh conf inactive | GDH-TPI counter-2 inactive
CCC(=O)N(C)C[C@@H]1Oc2cc(-c3ccc(OC)cc3)ccc2S(=O)(=O)N([C@@H](C)CO)C[C@@H]1C	none (no result: PrPC TRFRET, GDH-TPI counter-1, Y pestis TopoI, FBA Mtb inh)
CCCn1c(=O)c2c(C(F)(F)F)cc(-c3ccco3)nc2n(CCC)c1=O	none (no result: TcdB GH inh)
CCCC#Cc1cnc2c(c1)C(=O)N([C@H](C)CO)C[C@H](C)[C@@H](CN(C)C(=O)NC1CCCC1)O2	none (no result: PrPC TRFRET, GDH-TPI counter-1, Y pestis TopoI, FBA Mtb inh)
O=C(CCN1C(=O)c2cccc3cccc(c23)C1=O)NCc1ccco1	none
N#Cc1c(-c2ccc(Br)cc2)cc(-c2cccnc2)nc1N	FBA Mtb inh 28.8 (no result: TcdB GH inh) | Mtb FBA inh conf inactive | GDH-TPI counter-2 inactive | GDH-TPI DR inactive
COc1ccc(-c2cc(C3CC3)nc(N)c2C#N)cc1	none
COc1ccc2cc3cc(C(=O)N4CCCC(C)C4)oc3nc2c1 (stereo unspecified)	none
Cc1cc(C(=O)Nc2cccc3c2O[C@H](CN(C)C(=O)NC2CCCCC2)[C@@H](C)CN([C@H](C)CO)C3=O)n(C)n1	none (no result: PrPC TRFRET, GDH-TPI counter-1, Y pestis TopoI, FBA Mtb inh)
O=C(OC1CCOC1=O)c1cc(-c2cccs2)nc2ccccc12 (stereo unspecified)	FBA Mtb inh 44.0 | Mtb FBA inh conf inactive | GDH-TPI counter-2 inactive
CCSc1nc(-c2ccc(OC)cc2)ccc1C#N	FBA Mtb inh 42 (no result: TcdB GH inh) | Mtb FBA inh conf 84 | GDH-TPI counter-2 80
c1ccc(-c2ccc3c(c2)CNCc2cnnn2-3)cc1	none (no result: GDH-TPI counter-1, Y pestis TopoI)
O=c1c2c(nc3c(-c4ccccc4)c[nH]n13)CCC2	FBA Mtb inh 42.6 (no result: TcdB GH inh) | Mtb FBA inh conf 59.0 | GDH-TPI counter-2 37.8
Nn1c(SCc2ccccc2F)nnc1-c1ccccn1	TcdB GH inh 14, FBA Mtb inh 42 | Mtb FBA inh conf 81 | GDH-TPI counter-2 71
CCCCNC(=O)c1cc2cc(OC)ccc2[nH]1	FBA Mtb inh 49 | Mtb FBA inh conf inactive | GDH-TPI counter-2 inactive
CCN(CC)Cc1c(O)ccc2occ(C(=O)c3ccccc3)c12	none
c1ccc2c(c1)NC(c1ccncc1)n1c-2nc2ccccc21 (stereo unspecified)	FBA Mtb inh 55.5 (no result: TcdB GH inh) | Mtb FBA inh conf inactive | GDH-TPI counter-2 inactive
O=C(NCCCN1CCOCC1)c1ccc2c(c1)N(Cc1cccc(Cl)c1)C(=O)CS2	none
CCOc1ccc(NC(=S)Nc2cccc3ccccc23)cc1	FBA Mtb inh 57.8 | Mtb FBA inh conf 82.0 | GDH-TPI counter-2 72.9
O=C(C[C@@H]1C=C[C@H](NC(=O)CCN2CCCCC2)[C@@H](CO)O1)NCc1ccc(Cl)c(Cl)c1	none (no result: PrPC TRFRET, GDH-TPI counter-1, Y pestis TopoI, FBA Mtb inh)
C/C(=N\NC(=O)c1cc(-c2ccc(C)s2)nc2ccccc12)c1cccnc1	FBA Mtb inh 61.7 | Mtb FBA inh conf 136.0 | GDH-TPI counter-2 111.1
COc1ccc(Nc2nc3ccccc3nc2NS(=O)(=O)c2cccs2)c(OC)c1	none
CCc1cc(=O)oc2cc(C)cc(OCC(=O)N3CCC(C(=O)O)CC3)c12	FBA Mtb inh 76 | Mtb FBA inh conf 121 | GDH-TPI counter-2 109
COc1cc2cc(CN(Cc3nnnn3Cc3ccccc3)CC3CCCO3)c(=O)[nH]c2cc1OC (stereo unspecified)	FBA Mtb inh 35 (no result: TcdB GH inh) | Mtb FBA inh conf 136 | GDH-TPI counter-2 144
O=C1C=CC(=O)N1c1ccc(-c2nc3ccccc3o2)cc1	FBA Mtb inh 65 (no result: PrPC TRFRET, TcdB GH inh) | Mtb FBA inh conf inactive | GDH-TPI counter-2 inactive
CCN(CC)c1ccc(N=Cc2c(O)n(-c3ccccc3C)c(=O)[nH]c2=O)cc1	none (no result: TcdB GH inh)
c1ccc(-n2nnnc2SCc2cn3cccnc3n2)cc1	FBA Mtb inh 43.4 (no result: TcdB GH inh) | Mtb FBA inh conf 75.7 | GDH-TPI counter-2 57.0
CC1=CC(c2ccccc2)n2nc(N)nc2N1 (stereo unspecified)	FBA Mtb inh 53 (no result: TcdB GH inh) | Mtb FBA inh conf 40 | GDH-TPI counter-2 37
CC1(C)Cc2nc3sc(C(=O)NCCO)c(N)c3cc2CO1	none (no result: TcdB GH inh)
COc1cc2c(C#N)c(N3CCN(C)CC3)nc(N)c2c(N)n1	FBA Mtb inh 81 (no result: TcdB GH inh) | Mtb FBA inh conf active | GDH-TPI counter-2 active
Nc1nc(Cl)cc(NCCc2ccccc2)n1	none (no result: GDH-TPI counter-1, Y pestis TopoI, FBA Mtb inh)
Cc1ccc(Nc2ccc(C(=O)NCCc3ccccc3)cn2)cc1	none
COc1cccc(-c2cnc3c(c2)C(=O)N([C@H](C)CO)C[C@@H](C)[C@@H](CN(C)C(=O)Nc2c(C)noc2C)O3)c1	none (no result: PrPC TRFRET, GDH-TPI counter-1, Y pestis TopoI, FBA Mtb inh)
Nc1cc2nn(-c3ccccc3)nc2cc1Cl	FBA Mtb inh 36.2 | Mtb FBA inh conf 109.0 | GDH-TPI counter-2 88.5
COCC(=O)Nc1ccc2c(c1)[C@H]1C[C@H](CC(=O)NCc3ccncc3)O[C@H](CO)[C@H]1O2	none (no result: PrPC TRFRET, GDH-TPI counter-1, Y pestis TopoI, FBA Mtb inh)
CCCCCCSc1cccc(-c2nc3ccc(C)cn3c2NC2CCCCC2)c1	none

Screening results as filed in PubChem.
